Pf apPOL block: Pf-apPOL DNA polymerase inhibition; 210,000 compounds, 0.25% hits; inhibition, % at 10 µM; Recombinant Pf-apPOL, molecular beacon fluorescence, 1.5 h
mHTT CaM bind: mHTT-calmodulin interaction abrogation; AlphaScreen His-mHTT/GST-CaM binding, luminescence; P42858; 190,000 compounds, 3.6% hits; AID 1671202; inhibition, % at 15 µM
Large screens that a line does not name were inactive. This excerpt belongs to a sample that is enriched for hits. Cut-off read from the data, not from the text of the source: active = inhibition above about 50%; inactive = the rest.

CCOC(=O)c1ccccc1NC(=O)CSc1nnc(-c2c[nH]c3ccccc23)n1C	none
CCCn1c(-c2ccc(Br)cc2)cn2c3c(=O)n(C)c(=O)n(C)c3nc12	none
CC1=NOC(=O)/C1=C/c1ccc(-c2ccccc2)o1	none
COc1ccccc1N1CCN(S(=O)(=O)c2ccc3[nH]c4c(c3c2)CCCC4)CC1	mHTT CaM bind 50
CC1(C)C2CCC1(C)C(OCC(O)CN1CCN(c3ccccc3)CC1)C2 (centres undefined)	mHTT CaM bind 51.7
O=C(Nc1ccc(F)cc1)N1CCc2ccccc21	none
COc1cccc(Oc2coc3cc(OC(=O)c4cccc(OC)c4)ccc3c2=O)c1	none
O=c1[nH]c(=O)c2sc3nc4c(cc3c2[nH]1)CCCC4	none (no result: Pf apPOL block)
CC(=O)Nc1nc(-c2cc3cc(Cl)cc(Cl)c3oc2=O)cs1	Pf apPOL block 98
COc1ccc(OC)c(NC(=O)c2c(NCc3ccccn3)sc3c2CCCC3)c1	mHTT CaM bind 59
Cc1ccc(C(=O)N/C(=C/c2ccc3c(c2)OCO3)C(=O)Nc2ccccc2)cc1C	none
COc1ccccc1CNc1ccc2cn[nH]c2c1	none
Cc1nn(-c2ccc(Cl)c(C(=O)O)c2)c(C)c1-c1cccc([N+](=O)[O-])c1	none
CCc1ccc(C(=O)N2CCC(COc3ccc(C(=O)N4CCOCC4)cc3)CC2)cc1	none
O=[N+]([O-])c1cccc(-c2ccc(CN3CCN(c4ccccc4)CC3)o2)c1	mHTT CaM bind 56.0
COc1ccc(C2CC(c3cc(OC)ccc3OC)n3ncnc3N2)cc1 (centres undefined)	none
O=C1C(=O)N(CN2CCN(c3cccc(C(F)(F)F)c3)CC2)c2ccc([N+](=O)[O-])cc21	none
O=C(NCc1ccccc1)c1ccc2c(c1)NC(=O)C1CCCN21 (centres undefined)	none
Cc1cccnc1N=Cc1nc(-c2ccc(Br)cc2)oc1O	none
COC(=O)[C@H](CC(C)C)N(CCc1cn(Cc2ccccc2)nn1)S(=O)(=O)c1ccc(F)cc1Br	none
CC(=O)Oc1ccc(C(=O)Nc2cc(Cl)ccc2OC(C)=O)cc1	mHTT CaM bind 69
O=C1CCC[C@@H]2C[C@@]3(C[C@@H]4CCN1[C@H]24)Nc1cc([N+](=O)[O-])ccc1NC3=NC1CCCCC1	mHTT CaM bind 51
CCC(CC)NC(=O)C1CCc2nc(N3CCN(C(=O)C(C)C)CC3)sc2C1 (centres undefined)	none
COc1ccc(C)cc1NCc1ccccc1C	mHTT CaM bind 81
COc1cccc(NC(=O)c2ccc(Br)o2)c1	none
CCC(=O)Nc1nc(C)c(-c2csc(Nc3cccc(C(C)=O)c3)n2)s1	none
CC(C)N1C(=O)C(C)(C(=O)Nc2cccc(Cl)c2)Oc2cccnc21 (centres undefined)	none
Cc1c(Cl)cccc1NC(=O)c1ccc(F)c(S(=O)(=O)N2CC(C)CC(C)C2)c1 (centres undefined)	none
CC(C)CC(=O)Nc1ccc(N2CCN(C(=O)c3ccccc3Cl)CC2)nc1	none
Cc1cc2c(N3CCCC(C(=O)NCCN4CCCCCC4)C3)nccc2s1 (centres undefined)	mHTT CaM bind 99.9
COc1ccc(C2CC(c3ccccc3O)=NC3(CCN(C(C)C)CC3)N2)cc1OC (centres undefined)	none
COc1ccc(C2=NN3C(C2)c2cc(OC)ccc2OC32CCCCC2)cc1 (centres undefined)	mHTT CaM bind 60.0
O=C(Nc1ccc(Br)cc1)C1CCN(c2cc(N3CCCC3)ncn2)CC1	none
CCOC(CNC(=O)c1ccc2c(c1)nc(C)n2-c1ccc(OC)cc1)OCC	none
CN(C)c1ccc(C2CC(c3ccccc3)=NN2C(=O)c2ccc(F)cc2)cc1[N+](=O)[O-] (centres undefined)	mHTT CaM bind 55
O=C(c1cccs1)N1CCN(C(=O)C2CCCCC2)CC1	none (no result: mHTT CaM bind)
CC(C)Oc1ccc(C(=O)Nc2c3c(nn2C(C)(C)C)CSC3)cc1	Pf apPOL block 82.8
CCCCOc1ccc(Nc2cc(C)nc3ccc(OC)cc23)cc1	mHTT CaM bind 61
COc1ccccc1OCCOc1ccc([N+](=O)[O-])cc1/C=C1/C(=O)N(c2ccccc2)N=C1C	none
CSc1ccc(N2CC(c3nnc(NC(=O)c4cccc(Cl)c4)o3)CC2=O)cc1 (centres undefined)	mHTT CaM bind 53.3
CCc1[nH]nc2c1C1(C(C#N)=C(N)O2)c2ccccc2-c2ccccc21	none
O=C(NCc1ccco1)c1oc(=O)c2ccccc2c1-c1ccccc1	none
O=C1OC(c2ccccc2)=N/C1=C/c1ccc(Cl)c(Cl)c1	none
CS(=O)(=O)c1ccc2nc(NC(=O)/C=C/c3ccccc3Cl)sc2c1	mHTT CaM bind 75.0
COc1cc(/C=C2/SC(=N)NC2=O)ccc1OCc1ccccc1F	mHTT CaM bind 60
COc1nc(Nc2cc(Cl)ccc2OC)nc(OC)n1	none

Screens: PubChem BioAssay, University of Kansas High Throughput Screening Laboratory
